# In the supplement of paper PMC7366291:
# Structures can show the parent of a compound that is named as a salt. ± gives the standard deviation or the standard deviation of the averaged measurements.
# What was measured:
# Conditions in all cases: 25 µM; exposure: 24-48 hpf
# [1] = system: Danio rerio Tg(wt1b:EGFP) embryo, pronephros; assay: glomerular separation, fold change vs DMSO control; higher = glomeruli further apart (abnormal)
# Summary of the method: (§1)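 Dechorionated Tg(wt1b:EGFP) zebrafish embryos were exposed to 25 μM compound in 0.5% DMSO, HEPES-buffered E3 with 0.003% PTU, from 24 to 48 hpf at 28.5°C. Pronephroi were imaged dorsally in agarose-filled 96-well plates (470 nm, 10 z-slices). On maximum projections, 16 reference points were set manually in Fiji and a macro computed distances and angles. Values more than 2 SD from the feature mean were excluded. Each feature is a fold change relative to the mean of same-day DMSO controls.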
# [2] = system: Danio rerio Tg(wt1b:EGFP) embryo, pronephros; assay: glomerular width (mean of left and right), fold change vs DMSO control; higher = wider glomerulus
# Summary of the method: as §1
# [3] = system: Danio rerio Tg(wt1b:EGFP) embryo, pronephros; assay: fraction of imaged embryos annotated as normal kidney; higher = less nephrotoxic; extreme values may be limits of the assay
# Summary of the method: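 The value given is the share of embryos in each treatment scored as having a normal kidney. To obtain it, dechorionated Tg(wt1b:EGFP) zebrafish embryos were treated from 24 to 48 hpf at 28.5°C with 25 μM compound in 0.5% DMSO, in 5 mM HEPES-buffered E3 with 0.003% PTU. Pronephroi were imaged by widefield fluorescence (470 nm, 10 z-slices), and every embryo was annotated by hand from maximum projections.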
# [4] = system: Danio rerio Tg(wt1b:EGFP) embryo, pronephros; assay: pronephric angle neck segment to proximal convoluted tubule (mean of left and right), fold change vs DMSO control; higher = larger pronephric angle
# Summary of the method: as §1
SMILES,glomerular separation [1],glomerular width [2],fraction of imaged embryos annotated as normal kidney [3],pronephric angle neck segment [4]
Cc1cc(N)c2ccccc2[n+]1CCCCCCCCCC[n+]1c(C)cc(N)c2ccccc21 [Dequalinium dichloride],1 ± 0.33,1.02 ± 0.021,0.75,0.9864 ± 0.0034
CC(CNC1CCCCC1)OC(=O)c1ccccc1 (stereo unspecified) [Hexylcaine hydrochloride],0.859 ± 0.46,0.937 ± 0.014,0.857,1.09 ± 0.14
COc1ccccc1OCC(O)COC(N)=O (stereo unspecified) [Methocarbamol],1.02 ± 0.45,1.05 ± 0.03,0.833,1 ± 0.013
COC(=O)CCc1ccc(OCC(O)CNC(C)C)cc1 (stereo unspecified) [Esmolol hydrochloride],0.66 ± 0.2,1.15 ± 0.035,0.75,0.986 ± 0.013
COc1cccc(N(C)C(=S)Oc2ccc3c(c2)CCCC3)n1 [Liranaftate],1.14 ± 0.62,1.025 ± 0.0045,0.667,1.06 ± 0.033
CC1(C)O[C@@H]2C[C@H]3[C@@H]4CCC5=CC(=O)CC[C@]5(C)[C@@]4(F)[C@@H](O)C[C@]3(C)[C@]2(C(=O)CCl)O1 [Halcinonide],2.01 ± 0.91,1.18 ± 0.014,0.333,1.14 ± 0.043
CC1(C)S[C@@H]2[C@H](NC(=O)Cc3ccccc3)C(=O)N2[C@H]1C(=O)O [Benzylpenicillin sodium],0.915 ± 0.33,1.02 ± 0.014,0.833,1.017 ± 0.0055
NCCNCCNCCNCCN [Tetraethylenepentamine pentahydrochloride],0.956 ± 0.33,1.08 ± 0.041,0.75,1.02 ± 0.049
CO[C@H]1/C=C/O[C@@]2(C)Oc3c(C)c(O)c4c(O)c(c5c(nc6cc(C)ccn65)c4c3C2=O)NC(=O)/C(C)=C\C=C\[C@H](C)[C@H](O)[C@@H](C)[C@@H](O)[C@@H](C)[C@H](OC(C)=O)[C@@H]1C [Rifaximin],0.666 ± 0.16,1.06 ± 0.019,0.833,0.984 ± 0.022
NS(=O)(=O)c1cc(C(=O)O)c(NCc2ccco2)cc1Cl [Furosemide],0.867 ± 0.13,0.959 ± 0.097,0.818,1.015 ± 0.01
Cc1cn([C@H]2C=C[C@@H](CO)O2)c(=O)[nH]c1=O [Stavudine],0.929 ± 0.3,0.874 ± 0.0014,1,0.9729 ± 0.00098
CCCCNc1cc(C(=O)O)cc(S(N)(=O)=O)c1Oc1ccccc1 [Bumetanide],1.41 ± 0.43,1.08 ± 0.023,0.75,1 ± 0.022
OCCN1CCN(CC/C=C2/c3ccccc3Sc3ccc(Cl)cc32)CC1 [Zuclopenthixol dihydrochloride],1.17 ± 0.21,0.97247 ± 0.0005,0.833,1.01 ± 0.039
O=C(O)[C@H]1/C(=C/CO)O[C@@H]2CC(=O)N21 [Clavulanate potassium salt],0.835 ± 0.22,1.04 ± 0.032,0.833,1.001 ± 0.00045
CCOc1ccc2c(c1)C(C)=CC(C)(C)N2 [Ethoxyquin],0.864 ± 0.31,1.04 ± 0.039,0.75,0.975 ± 0.044
CCOC(=O)C1=C[C@]2(CC)CCCN3CCc4c(n1c1ccccc41)[C@@H]32 [Vinpocetine],1.08 ± 0.2,1.037 ± 0.0011,0.909,1.05 ± 0.039
C=CC1=C(C(=O)O)N2C(=O)[C@@H](NC(=O)/C(=N\OCC(=O)O)c3csc(N)n3)[C@H]2SC1 [Cefixime],1.32 ± 0.59,1 ± 0.014,0.75,1.07 ± 0.1
CN(CCCN1c2ccccc2CCc2ccccc21)CC(=O)c1ccc(Cl)cc1 [Lofepramine],1.23 ± 0.38,0.98 ± 0.035,0.917,1.09 ± 0.011
Clc1cccc(Cl)c1NC1=NCCN1 [Clonidine hydrochloride],0.954 ± 0.35,1.001 ± 0.0053,0.583,0.96 ± 0.067
"CN1[C@@H]2CC[C@H]1C[C@@H](OC(=O)C(O)c1ccccc1)C2 (mixture of isomers) [Homatropine hydrobromide (R,S)]",0.957 ± 0.29,1.06 ± 0.015,0.75,0.9643 ± 0.0018
CN(C)CC/C=C1/c2ccccc2Sc2ccc(Cl)cc21 [Chlorprothixene hydrochloride],0.89 ± 0.23,1.034 ± 1.4e-05,0.727,1.04 ± 0.074
Nc1nc2c(ncn2COC(CO)CO)c(=O)[nH]1 [Ganciclovir],0.62 ± 0.26,1.009 ± 0.0021,0.917,0.998 ± 0.018
CCN(CC)CCNC(=O)c1cc(Br)c(N)cc1OC [Bromopride],0.903 ± 0.35,1.04 ± 0.015,1,1.02 ± 0.036
Cc1cc2c(cc1S(N)(=O)=O)S(=O)(=O)CCC2 [Meticrane],0.987 ± 0.28,0.9447 ± 0.0016,0.917,1.01 ± 0.04
CC(C)COCC(CN(Cc1ccccc1)c1ccccc1)N1CCCC1 (stereo unspecified) [Bepridil hydrochloride],0.94 ± 0.41,1.03 ± 0.03,0.818,0.993 ± 0.033
C[C@H](CCC(=O)O)[C@H]1CC[C@H]2[C@@H]3[C@@H](O)C[C@@H]4C[C@H](O)CC[C@]4(C)[C@H]3CC[C@]12C [Urosiol],1.3 ± 0.7,0.775 ± 0.074,0.583,0.965 ± 0.032
CC(C)(C)NC[C@H](O)COc1nsnc1N1CCOCC1 [Timolol maleate salt],0.812 ± 0.37,0.9995 ± 0.0057,0.833,0.9989 ± 0.0023
CC(=O)OCC(=O)[C@@]1(O)CC[C@H]2[C@@H]3CCC4=CC(=O)CC[C@]4(C)[C@@]3(F)[C@@H](O)C[C@@]21C [Fludrocortisone acetate],1.6 ± 0.63,1.23 ± 0.023,0.583,1.18 ± 0.16
Cc1ncc(C[n+]2csc(CCO)c2C)c(N)n1 [Thiamine hydrochloride],0.951 ± 0.4,1.1 ± 0.036,0.917,0.994 ± 0.025
